GALK inhibitor: inhibitors of human galactokinase; Purified GALK, Kinase-Glo residual ATP luminescence; Potency, µM (doses to about 57.5 µM), for inactives: at the highest dose activity change, negative = inhibition, actives largely listed as inhibitors; 270,000 compounds, 0.007% hits; also: potency is read from the fitted curve at half-maximal effect
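Compounds were pin-transferred into ATP buffer (35 uM final), then GALK plus galactose (5 nM, 100 uM final) was added. After 1 h at room temperature, Kinase-Glo Plus was added and luminescence read after 10 min.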
Giardia killer: kills Giardia lamblia | Giardia lamblia trophozoite viability | 340,000 compounds, 0.15% hits | activity change, % at 7.66 µM, hits read low | AID 540267; in the data active = activity change below about -80%; inconclusive = between about -30% and that limit;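 also: parasites exposed to compound for two days anaerobically before the ATP read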
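Giardia trophozoites, 100 cells per well, were exposed to compounds for 48 hrs at 37 deg C under anaerobic conditions; viability was then read as ATP content by bioluminescence after 15-30 min at room temperature.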
FBPA coupling cs: inhibits coupling enzyme system, counter-screen for aldolase hits. coupling enzyme system counterscreen, AmpLite Red fluorescence. activity change, negative = inhibition, % at 58.2 µM, hits read low. 290,000 compounds, 0.67% hits. AID 2472; in the data active = activity change below about -30%
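Compounds tested against the coupling enzymes alone at 57.5 uM final; readout was AmpLite Red fluorescence (525/598 nm) after 20 min at RT.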
TrxR1 inh: rat TrxR1 inhibition; O89049; recombinant rTrxR1, NADPH fluorescence consumption, selenite substrate; Potency, µM (highest dose often 114 µM), without a hit: at the top dose activity change, negative = inhibition, hits mostly inhibitors; AID 588453; 390,000 compounds, 1% hits; also: potency is read from the fitted curve at half-maximal effect; nearly all actives have a fitted effect of over 65% in size
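Rat TrxR1 (90 nM in the dispensed reagent) was pre-reduced with 400 uM NADPH for 5 min at room temperature, then incubated with compound for 15 min. After 400 uM selenite was added, NADPH fluorescence (Ex 340/Em 450 nm) was followed for 8 min.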
TrxR1 substrate: is turned over as a substrate by rat TrxR1; O89049; purified TrxR1 substrate turnover, NADPH consumption readout; Potency, µM (titrated, usually from 114 µM), for inactives: at the highest dose activity change, negative = substrate turnover; 390,000 compounds, 0.01% hits; AID 588456; also: potency is read from the fitted curve at half-maximal effect; nearly all actives have a fitted effect of over 50% in size
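Rat TrxR1, dispensed at 90 nM, was prereduced with 400 uM NADPH (final) for 5 min at ~22 deg C, then incubated with compound 15 min before 400 uM selenite. A first-read NADPH fluorescence drop versus no-compound background flagged substrates.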
PI4K2A block: PI4K2A (human) kinase inhibition; purified PI4K2A, ADP-Glo luminescence, 1 h; stronger effect = lower value; activity change, negative = inhibition, % at 76.9 µM; 420,000 compounds, 0.13% hits; in the data active = activity change below about -50%; inconclusive = mostly about -30% to -49%;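 also: -100% = wells without enzyme as full effect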
Target sequence (Q9BTU6 whole entry, looked up): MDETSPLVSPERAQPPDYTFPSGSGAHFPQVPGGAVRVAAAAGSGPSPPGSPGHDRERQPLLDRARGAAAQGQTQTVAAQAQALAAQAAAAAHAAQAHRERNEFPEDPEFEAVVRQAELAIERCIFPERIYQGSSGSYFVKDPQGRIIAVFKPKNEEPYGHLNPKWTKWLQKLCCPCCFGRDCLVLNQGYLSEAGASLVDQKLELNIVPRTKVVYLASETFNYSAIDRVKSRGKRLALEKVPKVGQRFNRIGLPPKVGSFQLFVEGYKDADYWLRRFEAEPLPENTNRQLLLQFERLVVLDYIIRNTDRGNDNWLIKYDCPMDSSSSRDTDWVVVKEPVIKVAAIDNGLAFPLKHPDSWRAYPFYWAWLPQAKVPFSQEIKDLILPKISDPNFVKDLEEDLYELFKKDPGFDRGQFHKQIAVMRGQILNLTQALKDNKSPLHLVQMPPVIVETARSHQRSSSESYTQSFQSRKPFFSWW
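ADP-Glo luminescence measured ADP generated by PI4K2A enzyme (4 ug/mL before mixing) with 1.2 mM PI substrate (pre-mix) and 300 microM ATP (pre-mix). Tris pH7.5 buffer with MgCl2, Triton X-100; 1 h reaction at ambient temperature.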
Numbers without * were called inactive; i = inactive; ? = inconclusive; · = no result shown; ! = not confirmed by another sample; [ ] = another dose, or the depositor's remark. Shown are actives, neighbours in structure and some others; about 1.5% of the full set was active somewhere. Unless noted, calls follow the shape of the dose curve; as a rule, active = well fitted curve in the direction sought with a large enough effect; inconclusive = small, poorly fitted or top-dose-only effect, or another doubt; inactive = no such curve, though single readings can be large; an effect the other way counts as inactive or inconclusive. Unless noted, % is scaled to controls: 0 for no effect and ±100 for the full control effect.

SMILES	GALK inhibitor	Giardia killer	FBPA coupling cs	TrxR1 inh	TrxR1 substrate	PI4K2A block
N#Cc1cc([N+](=O)[O-])ccc1Oc1cccc(/C=N/NC(=O)c2cccc(Cl)c2)c1	-3%	2	-36*	2%	-4%	13
CCCCC1=CC2=CC(=O)C(C)(OC(=O)CC)C(=O)C2=CN1CCCN(CC)CC (centres undefined)	·	·	0	·	·	·
O=C(CCOc1ccccc1)NO	·	·	·	14%	3%	·
CCN1/C(=N\N)c2cccc3cccc1c23	3%	5	-47*	-17%	3%	-7
COc1ccc(OC)c(NC(=O)O[C@@H]2CC[C@@]34CCCN3C(=O)CCC[C@H]4C2)c1	·	·	·	·	·	-3
C=CCn1c(COc2ccccc2)nnc1SCC(=O)Nc1ccc(Oc2ccccc2)cc1	·	·	·	·	·	1
O=C1C(=O)N(Cc2ccc(-c3ccc(F)nc3)cc2)c2ccc(OC(F)(F)F)cc21	·	·	·	·	·	0
Cc1ccc(C(=O)O/N=C(\N)c2cccc([N+](=O)[O-])c2)cc1	-1%	-15	-2	11%	3%	-3
O=C(COc1ccc2c(-c3ccccc3)cc(=O)oc2c1)NCC1CCC(C(=O)O)CC1 (centres undefined)	·	-5	6	-4%	-10%	-3
Cc1nc([N+](=O)[O-])c(N2CCN(Cc3ccccc3)CC2)n1Cc1ccccc1	1%	-3	1	-1%	-3%	-5
O=C(O)/C=C/c1ccc(O)c(O)c1	-1%	-14	-30*!	?	9%[57.1 µM]	-2
CCOc1ccc(N2CSC3=C(C#N)C(c4ccco4)CC(=O)N3C2)cc1 (centres undefined)	0%	2	-29	9%	6%	-3
Cc1ccc(SC(=O)c2c(C)noc2-c2cc(C)on2)cc1	·	-4	0	40µM*	-6%	39
CC(=O)N(CCC(c1ccccc1)c1ccco1)Cc1cccs1 (centres undefined)	·	-8	9	25µM*	-1%	-2
Cn1nc(-c2cccnc2)nc2c(=O)n(C)c(=O)nc1-2	·	-86*	·	-21%	?	·
O=C(c1ccco1)N1CCN(C(=O)c2ccc(-c3ccc([N+](=O)[O-])cc3)o2)CC1	·	-7	·	7.1µM*	-12%	-25
CCOC(=O)/C(=C\c1cn(C)c2ccccc12)[N+](=O)[O-]	-4%	-2	1	18µM*	-13%	1
CC(C)(C)OC1NS(=O)(=O)OCC1NCOC(Cl)(Cl)Cl (centres undefined)	·	-2	-5	1.8µM*	5%	-7
O=c1c(Cl)c(Nc2cccc(Cl)c2)cnn1-c1nc2ccccc2s1	1%	-2	4	?	-7%	-9
Cc1c(C)c2ccc(O)c(CN3CCCC3)c2oc1=O	·	17	1	?	i	-1
COc1ccc(C(=O)/C=C/C(=O)N(CC(=O)NC2CCCCC2)Cc2ccc(F)cc2)c(O)c1	3%	-9	2	4µM*	7%	0
Cc1cc(=O)oc2c(CN3CCOCC3)c(O)ccc12	·	-12	·	56µM*	i	-1
Cc1cc(=O)oc2c(CN3CCCCC3)c(O)ccc12	·	3	·	-107%	i	-1
Cn1c(=O)c2c(nc(OC/C=C/c3ccccc3)n2C)n(C)c1=O	·	1	·	45µM*	8%	0
CSc1ccc(/C=C/c2nc3ccccc3n2S(=O)(=O)c2ccc(F)c(C)c2)cc1	·	·	·	23%[57.1 µM]	24%[57.1 µM]	?
SMILES	GALK inhibitor	Giardia killer	FBPA coupling cs	TrxR1 inh	TrxR1 substrate	PI4K2A block
CCN(C(=O)Cn1nc(Cc2cccnc2)c2ccccc2c1=O)c1cc(C)ccc1C	·	·	·	7%	0%	-8
O=C(CCl)Nc1cc(SCC(O)CO)cc([N+](=O)[O-])c1 (centres undefined)	-3%	10	-3	5.6µM*	3%	-5
CCOC(=O)c1cc(-c2ccccc2)n(CC(=O)Nc2ccccc2OCC)c1C	·	·	·	49%[57.1 µM]	7%[57.1 µM]	2
CCOC(=O)/C(N=Nc1c(C)n(C)n(-c2ccccc2)c1=O)=C(\C)O	·	-8	4	-8%	-9%	4
CC(=O)Oc1ccc(N2C(=O)CCC2=O)cc1	-2%	-5	-1	7%[11.4 µM]	7%[57.1 µM]	6
O=C(Cn1nnc(-c2ccc(Cl)cc2)n1)NC1CCS(=O)(=O)C1 (centres undefined)	·	15	·	-6%	-2%	-2
O=C(CC(c1cccs1)N1Cc2ccccc2C1=O)Nc1ccccc1 (centres undefined)	·	·	·	2%	-3%	-4
C/C=C1\COC(C(=O)NCc2ccncc2)(C(F)(F)F)C=C1C=C1CCCCC1 (centres undefined)	·	35	-5	18µM*	-3%	4
COc1ccc(C(=O)N2CCCC(CO)(Cc3ccccc3C)C2)o1 (centres undefined)	0%	-6	·	50µM*	0%	5
CCOC(=O)C1=C(C)NC(=O)C1CC(=O)Nc1ccccc1 (centres undefined)	2%	·	-42*	·	·	·
Cc1ccc(C2C(C#N)=C(N)SC(N)=C2C#N)c(C)c1	3%	-8	-41*	2.8µM*	-4%	-19
CCCC1(C)C(C#N)(C#N)C1(C#N)C#N	·	·	·	?	11%[57.1 µM]	-3
O=C(OCn1ncc(Cl)c(Cl)c1=O)c1ccc(F)cc1	-6%	·	0	·	·	·
O=C1C2C3C=CC(C4CC34)C2C(=O)N1/N=C/c1ccc(-c2cccc([N+](=O)[O-])c2)o1 (centres undefined)	0%	0	0	3%[57.1 µM]	-14%	-6
Cc1cccc(OCCSc2nc(N)cc(N)n2)c1	0%	-22	6	40µM*	-15%	2
COc1cc(NC(=O)c2ccccc2-c2ccccc2)cc(OC)c1OC	5%	·	6	·	·	·
COc1cc(/C=C\C(=O)Nc2cc(=O)n(C)c(=O)n2C)cc(OC)c1OC	4%	2	-3	4%[57.1 µM]	-3%[57.1 µM]	5
Cc1cc(O)c(-c2cc(O)c(C)cc2O)cc1O	-1%	6	-50*	-19%	118%	-2
O=C(c1ccccc1)C(CN1CCCCC1)c1ccccc1 (centres undefined)	·	3	·	25µM*	4%	38
O=S(=O)(/N=C/c1c(O)ccc2ccccc12)c1ccccc1	-3%	-10	-36*	4%[57.1 µM]	4%[57.1 µM]	-5
c1ccc(-c2noc(-c3ccc4ccccc4c3)n2)nc1	5%	-93*	-1	24%	24%	?
Cc1ccc(C(=O)NNC(=S)NC(=O)COc2ccccc2)cc1	-2%	1	1	40µM*	6%	-4
